In PubChem BioAssay AID1159580 (chemical genetic matrix, 2015):
Hit rate of the full screen: of about 5,500 compounds, about 2,000 (36%) were called active. Inconclusive results (about 18%) are left out. No stated cut-off is given here; in the data, active means normalized growth mostly below about 0.91 (no sharp cut-off); inconclusive means no clear call, values can overlap the other calls; inactive means mostly above about 0.92. This is one part of the list.

Assay: chemical genetic growth profiling, strain panel (AID 1159580);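 further: tested at 20 µM; growth read once vehicle control cultures reached saturation at 30 °C; 1 = growth at the plate median or of vehicle wells; lower values mean less growth of the strain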
Conditions: S. cerevisiae deletion strains, growth OD
[1] = locus YAR019C, strain CDC15, hits give low values
[2] = locus YBL105C, strain PKC1, hits give low values
[3] = locus YBR135W, strain CKS1, hits give low values
[4] = locus YBR136W, strain MEC1, hits give low values
[5] = locus YBR160W, strain CDC28, hits give low values
[6] = locus YDL017W, strain CDC7, hits give low values
[7] = locus YDL028C, strain MPS1, hits give low values
[8] = locus YDL101C, strain DUN1, hits give low values
[9] = locus YDL108W, strain KIN28, hits give low values
[10] = locus YDL132W, strain cdc53, hits give low values
[11] = locus YDL214C, strain PRR2, hits give low values
[12] = locus YDR052C, strain DBF4, hits give low values
[13] = locus YDR054C, strain cdc34, hits give low values
[14] = locus YDR226W, strain ADK1, hits give low values
[15] = locus YDR477W, strain SNF1, hits give low values
[16] = locus YER123W, strain YCK3, hits give low values
[17] = locus YER133W, strain GLC7, hits give low values
[18] = locus YFL009W, strain cdc4, hits give low values
[19] = locus YFL029C, strain CAK1, hits give low values
[20] = locus YFR003C, strain YPI1, hits give low values
[21] = locus YFR019W, strain FAB1, hits give low values
[22] = locus YFR028C, strain CDC14, hits give low values
[23] = locus YGR040W, strain KSS1, hits give low values
[24] = locus YGR052W, strain FMP48, hits give low values
[25] = locus YGR092W, strain DBF2, hits give low values
[26] = locus YHR030C, strain SLT2, hits give low values
[27] = locus YHR079C, strain IRE1, hits give low values
[28] = locus YHR082C, strain KSP1, hits give low values
[29] = locus YHR205W, strain SCH9, hits give low values
[30] = locus YIL147C, strain SLN1, hits give low values
[31] = locus YJL095W, strain BCK1, hits give low values
[32] = locus YJL128C, strain PBS2, hits give low values
[33] = locus YJL157C, strain FAR1, hits give low values
[34] = locus YJR016C, strain ILV3, hits give low values
[35] = locus YJR066W, strain TOR1 (second series), hits give low values
[36] = locus YJR066W, strain TOR1, hits give low values
[37] = locus YKL048C, strain ELM1, hits give low values
[38] = locus YKL067W, strain YNK1, hits give low values
[39] = locus YKL101W, strain HSL1, hits give low values
[40] = locus YKL193C, strain SDS22, hits give low values
[41] = locus YKL203C, strain TOR2, hits give low values
[42] = locus YLR113W, strain HOG1, hits give low values
[43] = locus YLR133W, strain CKI1, hits give low values
[44] = locus YLR403W, strain SFP1, hits give low values
[45] = locus YML070W, strain DAK1, hits give low values
[46] = locus YMR001C, strain CDC5, hits give low values
[47] = locus YMR205C, strain PFK2 (second series), hits give low values
[48] = locus YMR277W, strain FCP1, hits give low values
[49] = locus YNL006W, strain LST8, hits give low values
[50] = locus YNL020C, strain ARK1, hits give low values
[51] = locus YNL161W, strain CBK1, hits give low values
[52] = locus YNL183C, strain NPR1, hits give low values
[53] = locus YNL207W, strain RIO2, hits give low values
[54] = locus YNL222W, strain SSU72, hits give low values
[55] = locus YNL307C, strain MCK1 (second series), hits give low values
[56] = locus YOL078W, strain AVO1, hits give low values
[57] = locus YOL136C, strain PFK27, hits give low values
[58] = locus YOR061W, strain CKA2, hits give low values
[59] = locus YOR119C, strain RIO1, hits give low values
[60] = locus YOR231W, strain MKK1, hits give low values
[61] = locus YOR329C, strain SCD5, hits give low values
[62] = locus YPL031C, strain PHO85, hits give low values
[63] = locus YPL153C, strain RAD53, hits give low values
[64] = locus YPL204W, strain HRR25, hits give low values
[65] = locus YPL209C, strain IPL1, hits give low values
[66] = locus YPL256C, strain CLN2, hits give low values
[67] = locus YPR025C, strain CCL1, hits give low values
[68] = locus YPR106W, strain ISR1, hits give low values
[69] = locus YPR111W, strain DBF20, hits give low values
[70] = strain NNK1, hits give low values
[71] = strain TSCII, hits give low values

Measured: normalized growth

CCCc1cnc(N2CCN(CC(=O)N(c3ccccc3)C3CCCCC3)CC2)nc1
inactive: [1] 0.995 | [2] 0.985 | [3] 0.992 | [4] 0.985 | [5] 0.984 | [6] 0.991 | [7] 0.997 | [8] 0.986 | [9] 0.99 | [10] 0.992 | [11] 0.997 | [12] 0.989 | [13] 0.974 | [14] 0.985 | [15] 0.999 | [16] 0.997 | [17] 1 | [18] 0.989 | [19] 0.993 | [20] 0.988 | [21] 1 | [22] 0.999 | [23] 0.985 | [24] 1.09 | [25] 1 | [26] 1.05 | [27] 1.03 | [28] 1.09 | [29] 0.97 | [30] 0.99 | [31] 1.05 | [32] 0.985 | [33] 0.981 | [34] 1 | [35] 0.995 | [36] 1.07 | [37] 0.969 | [38] 1 | [39] 0.993 | [40] 0.99 | [41] 1.05 | [42] 0.949 | [43] 0.997 | [44] 0.977 | [45] 1.03 | [46] 0.991 | [47] 1.01 | [48] 0.994 | [49] 0.988 | [50] 0.997 | [51] 0.99 | [52] 1.04 | [53] 0.997 | [54] 0.995 | [55] 1 | [56] 0.994 | [57] 0.985 | [58] 1.01 | [59] 1.04 | [60] 0.992 | [61] 0.986 | [62] 1 | [63] 0.998 | [64] 0.981 | [65] 0.98 | [66] 0.968 | [67] 0.99 | [68] 0.979 | [69] 0.976 | [70] 0.99 | [71] 0.992

Cc1ccc2c(c1)CCCN2CC(=O)N(c1ccccc1)C1CCCCC1
inactive: [1] 0.989 | [2] 0.978 | [3] 0.986 | [4] 0.986 | [5] 0.978 | [6] 0.982 | [7] 0.994 | [8] 0.984 | [9] 0.986 | [10] 0.987 | [11] 0.943 | [12] 0.991 | [13] 0.975 | [14] 0.992 | [15] 0.951 | [16] 0.928 | [17] 0.951 | [18] 0.989 | [19] 0.986 | [20] 0.986 | [21] 0.961 | [22] 0.976 | [23] 0.923 | [24] 0.994 | [25] 0.948 | [26] 0.966 | [27] 0.965 | [28] 0.991 | [29] 0.991 | [30] 0.991 | [31] 0.965 | [32] 0.932 | [33] 0.944 | [34] 0.985 | [35] 0.928 | [36] 0.999 | [37] 0.945 | [38] 0.946 | [39] 0.912 | [40] 0.974 | [41] 0.999 | [43] 0.937 | [44] 0.935 | [45] 0.912 | [46] 0.991 | [47] 0.955 | [48] 0.99 | [49] 0.992 | [50] 0.943 | [51] 0.983 | [52] 0.941 | [53] 0.98 | [54] 0.983 | [55] 0.948 | [56] 0.99 | [57] 0.925 | [58] 0.956 | [59] 1 | [60] 0.907 | [61] 0.995 | [62] 0.95 | [63] 0.936 | [64] 0.957 | [65] 0.98 | [66] 0.884 | [67] 0.991 | [68] 0.97 | [69] 0.964 | [70] 0.973 | [71] 0.987
active: [42] 0.836

CN(C)C(=O)Oc1cc(OC(=O)N(C)C)cc(C(O)CNC(C)(C)C)c1 (configuration not stated)
inactive: locus YAL021C, strain ccr4, hits give low values 1.02 | locus YAL026C, strain drs2, hits give low values 1.03 | locus YAL030W, strain snc1, hits give low values 1.02 | locus YBL061C, strain skt5, hits give low values 1.02 | locus YBR009C, strain hhf1, hits give low values 1.04 | locus YBR023C, strain chs3, hits give low values 1.02 | locus YBR171W, strain sec66, hits give low values 1.03 | locus YBR231C, strain swc5, hits give low values 1.03 | locus YBR279W, strain paf1, hits give low values 1.02 | locus YCL011C, strain gbp2, hits give low values 1.03 | locus YCL016C, strain dcc1, hits give low values 1.03 | locus YCL061C, strain MRC1, hits give low values 1.03 | locus YCL069W, strain vba3, hits give low values 1.03 | locus YCR088W, strain abp1, hits give low values 1.03 | locus YDL005C, strain med2, hits give low values 1.03 | locus YDL040C, strain nat1, hits give low values 1.04 | locus YDR001C, strain nth1, hits give low values 1.03 | locus YDR069C, strain doa4, hits give low values 1.03 | locus YDR137W, strain rgp1, hits give low values 1.04 | locus YDR159W, strain sac3, hits give low values 1.05 | locus YDR195W, strain ref2 1.02 | locus YDR297W, strain sur2, hits give low values 1.02 | locus YDR334W, strain swr1, hits give low values 1.04 | locus YDR335W, strain msn5, hits give low values 1.03 | locus YDR392W, strain spt3, hits give low values 0.947 | locus YEL003W, strain gim4, hits give low values 1.02 | locus YEL037C, strain rad23, hits give low values 1.03 | locus YEL061C, strain CIN8 (second series), hits give low values 1.03 | locus YER015W, strain faa2, hits give low values 1.03 | locus YER016W, strain bim1, hits give low values 1.04 | locus YER111C, strain swi4, hits give low values 1.03 | locus YER155C, strain BEM2 (second series), hits give low values 1.03 | locus YFR010W, strain ubp6, hits give low values 1.03 | locus YGL167C, strain pmr1, hits give low values 1.03 | locus YGL173C, strain kem1, hits give low values 1.04 | locus YGL227W, strain vid30, hits give low values 1.04 | locus YGL240W, strain doc1, hits give low values 1.03 | locus YGL253W, strain hxk2, hits give low values 1.03 | locus YHR013C, strain ard1, hits give low values 1.02 | locus YHR027C, strain rpn1, hits give low values 1.04 | [26] 0.977 | [27] 0.991 | locus YHR142W, strain chs7, hits give low values 1.02 | locus YJL092W, strain hpr5, hits give low values 1.02 | locus YJL095W, strain BCK1 (second series), hits give low values 1.03 | [31] 1.01 | locus YJL115W, strain asf1, hits give low values 1.03 | locus YJL129C, strain trk1, hits give low values 1.04 | locus YJL154C, strain vps35, hits give low values 1.03 | locus YJL164C, strain tpk1, hits give low values 1.01 | locus YJL166W, strain qcr8, hits give low values 1.02 | locus YJL187C, strain SWE1, hits give low values 1.02 | [36] 0.921 | locus YKL160W, strain elf1, hits give low values 1.01 | locus YKR026C, strain gcn3, hits give low values 1.03 | locus YKR091W, strain srl3, hits give low values 1.03 | locus YLL001W, strain dnm1, hits give low values 1.04 | locus YLL026W, hits give low values 1.02 | locus YLL041C, strain sdh2, hits give low values 1.03 | locus YLR027C, strain aat2, hits give low values 1.03 | [42] 1.01 | locus YLR221C, strain rsa3, hits give low values 1.02 | locus YLR258W, strain gsy2, hits give low values 1.03 | locus YLR262C, strain YPT6 (second series), hits give low values 1.03 | locus YLR320W, strain mms22, hits give low values 1.04 | locus YLR342W, strain FKS1, hits give low values 1.03 | locus YLR357W, strain rsc2, hits give low values 1.02 | locus YLR370C, strain arc18, hits give low values 1.03 | locus YLR384C, strain iki3, hits give low values 1.02 | locus YML120C, strain ndi1, hits give low values 1 | locus YMR058W, strain fet3, hits give low values 1.03 | locus YMR125W, strain sto1, hits give low values 1.04 | locus YMR129W, hits give low values 1.02 | locus YMR205C, strain PFK2, hits give low values 1.05 | locus YMR231W, strain pep5, hits give low values 1.03 | locus YNL071W, strain lat1, hits give low values 1.03 | [52] 0.934 | locus YNL209W, strain ssb2, hits give low values 1.02 | locus YNL248C, strain rpa49, hits give low values 1 | locus YNL322C, strain KRE1 (second series), hits give low values 1.03 | locus YNR049C, strain mso1, hits give low values 1.03 | locus YOR001W, strain rrp6, hits give low values 0.999 | locus YOR070C, strain gyp1, hits give low values 1.02 | locus YOR080W, strain dia2, hits give low values 1.03 | locus YOR083W, strain WHI5, hits give low values 1.01 | locus YOR106W, strain vam3, hits give low values 1.03 | [60] 1.03 | locus YOR265W, strain rbl2, hits give low values 1.03 | locus YOR270C, strain vph1, hits give low values 1.06 | locus YOR290C, strain snf2, hits give low values 0.989 | locus YPL051W, strain arl3, hits give low values 1.01 | locus YPL078C, strain atp4, hits give low values 1.02 | locus YPL106C, strain sse1, hits give low values 1.05 | locus YPL240C, strain hsp82, hits give low values 1.03 | [66] 0.984
